# Measured values reported in paper PMC11006913.
# Changes are numbered by the printed parent chain.
# Legend:
# Assay in all cases: PBM; 200 nM protein, PBS
# Conditions in all cases: dsDNA, one strand shown
# [1] = molecular target: NKX2-5 (Homo sapiens, UniProt P52952 125-210, R139K)
# [2] = molecular target: T1, NKX2-4 (Homo sapiens, UniProt Q9H2Z4 175-261, P217L)
# T1 sequence: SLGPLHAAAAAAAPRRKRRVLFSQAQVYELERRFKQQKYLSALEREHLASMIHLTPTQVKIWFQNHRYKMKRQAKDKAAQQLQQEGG
# [3] = molecular target: T2, NKX2-4 (Homo sapiens, UniProt Q9H2Z4 175-261, T231S)
# T2 sequence: T1 sequence with L43P, T57S
# [4] = molecular target: T3, NKX2-4 (Homo sapiens, UniProt Q9H2Z4 175-261)
# T3 sequence: T1 sequence with L43P
# [5] = molecular target: T4, NKX2-6 (Homo sapiens, UniProt A6NCS4 118-204, R150C)
# T4 sequence: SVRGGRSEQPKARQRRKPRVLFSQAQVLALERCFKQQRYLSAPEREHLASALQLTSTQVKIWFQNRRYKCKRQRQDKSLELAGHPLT
# [6] = molecular target: T5, NKX2-6 (Homo sapiens, UniProt A6NCS4 118-204)
# T5 sequence: T4 sequence with C33R
# [7] = molecular target: T6, NKX2-4 (Homo sapiens, UniProt Q9H2Z4 175-261, R246Q)
# T6 sequence: T1 sequence with L43P, R72Q
# [8] = molecular target: T7, NKX2-6 (Homo sapiens, UniProt A6NCS4 118-204, F151L)
# T7 sequence: T4 sequence with C33R, F34L
# [9] = molecular target: NKX3-2 (Homo sapiens, UniProt P78367 192-278, P234S)
# [10] = molecular target: NKX2-5 (Homo sapiens, UniProt P52952 125-210)
# [11] = molecular target: NKX3-2 (Homo sapiens, UniProt P78367 192-278)
# Chain of NKX3-2 (Homo sapiens, UniProt P78367 192-278) (P78367 192-278): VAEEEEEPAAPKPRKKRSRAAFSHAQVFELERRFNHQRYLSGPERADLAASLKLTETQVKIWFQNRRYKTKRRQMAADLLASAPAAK
# Chain of NKX2-5 (Homo sapiens, UniProt P52952 125-210) (P52952 125-210): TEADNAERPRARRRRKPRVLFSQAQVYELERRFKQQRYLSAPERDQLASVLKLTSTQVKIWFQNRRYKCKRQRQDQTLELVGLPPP
# Chain of NKX3-2 (Homo sapiens, UniProt P78367 192-278, P234S) (P78367 192-278 P234S): as the sequence (P78367 192-278) above, with P43S counted along it
# Chain of NKX2-5 (Homo sapiens, UniProt P52952 125-210, R139K) (P52952 125-210 R139K): as the sequence (P52952 125-210) above, with R15K counted along it
Sequence,binding signal [1],binding signal [2],binding signal [3],binding signal [4],binding signal [5],binding signal [6],binding signal [7],binding signal [8],binding signal [9],binding signal [10],binding signal [11]
AAGCACTT,"12.7 upbm affinity estimate (log intensity, higher = more binding, comparable within an allelic series)","12.6 upbm affinity estimate (log intensity, higher = more binding, comparable within an allelic series)","12.9 upbm affinity estimate (log intensity, higher = more binding, comparable within an allelic series)","12.4 upbm affinity estimate (log intensity, higher = more binding, comparable within an allelic series)","11.8 upbm affinity estimate (log intensity, higher = more binding, comparable within an allelic series)","13.5 upbm affinity estimate (log intensity, higher = more binding, comparable within an allelic series)","13.1 upbm affinity estimate (log intensity, higher = more binding, comparable within an allelic series)","11 upbm affinity estimate (log intensity, higher = more binding, comparable within an allelic series)","12.5 upbm affinity estimate (log intensity, higher = more binding, comparable within an allelic series)","12.5 upbm affinity estimate (log intensity, higher = more binding, comparable within an allelic series)","12.6 upbm affinity estimate (log intensity, higher = more binding, comparable within an allelic series)"
AAGTACTC,"12.7 upbm affinity estimate (log intensity, higher = more binding, comparable within an allelic series)","12.7 upbm affinity estimate (log intensity, higher = more binding, comparable within an allelic series)","13.1 upbm affinity estimate (log intensity, higher = more binding, comparable within an allelic series)","12.6 upbm affinity estimate (log intensity, higher = more binding, comparable within an allelic series)","11.8 upbm affinity estimate (log intensity, higher = more binding, comparable within an allelic series)","13.6 upbm affinity estimate (log intensity, higher = more binding, comparable within an allelic series)","13.2 upbm affinity estimate (log intensity, higher = more binding, comparable within an allelic series)","10.8 upbm affinity estimate (log intensity, higher = more binding, comparable within an allelic series)","12.7 upbm affinity estimate (log intensity, higher = more binding, comparable within an allelic series)","12.6 upbm affinity estimate (log intensity, higher = more binding, comparable within an allelic series)","12.8 upbm affinity estimate (log intensity, higher = more binding, comparable within an allelic series)"
AAGTGGAT,"12.5 upbm affinity estimate (log intensity, higher = more binding, comparable within an allelic series)","12.5 upbm affinity estimate (log intensity, higher = more binding, comparable within an allelic series)","12.8 upbm affinity estimate (log intensity, higher = more binding, comparable within an allelic series)","12.3 upbm affinity estimate (log intensity, higher = more binding, comparable within an allelic series)","11.8 upbm affinity estimate (log intensity, higher = more binding, comparable within an allelic series)","13.3 upbm affinity estimate (log intensity, higher = more binding, comparable within an allelic series)","12.9 upbm affinity estimate (log intensity, higher = more binding, comparable within an allelic series)","10.7 upbm affinity estimate (log intensity, higher = more binding, comparable within an allelic series)","12.8 upbm affinity estimate (log intensity, higher = more binding, comparable within an allelic series)","12.5 upbm affinity estimate (log intensity, higher = more binding, comparable within an allelic series)","12.8 upbm affinity estimate (log intensity, higher = more binding, comparable within an allelic series)"
GCACTTCA,"12.5 upbm affinity estimate (log intensity, higher = more binding, comparable within an allelic series)","12.6 upbm affinity estimate (log intensity, higher = more binding, comparable within an allelic series)","13 upbm affinity estimate (log intensity, higher = more binding, comparable within an allelic series)","12.5 upbm affinity estimate (log intensity, higher = more binding, comparable within an allelic series)","11.7 upbm affinity estimate (log intensity, higher = more binding, comparable within an allelic series)","13.3 upbm affinity estimate (log intensity, higher = more binding, comparable within an allelic series)","13.2 upbm affinity estimate (log intensity, higher = more binding, comparable within an allelic series)","11.1 upbm affinity estimate (log intensity, higher = more binding, comparable within an allelic series)","12.6 upbm affinity estimate (log intensity, higher = more binding, comparable within an allelic series)","12.4 upbm affinity estimate (log intensity, higher = more binding, comparable within an allelic series)","12.6 upbm affinity estimate (log intensity, higher = more binding, comparable within an allelic series)"
ATAAGTGG,"13.2 upbm affinity estimate (log intensity, higher = more binding, comparable within an allelic series)","12.8 upbm affinity estimate (log intensity, higher = more binding, comparable within an allelic series)","13.2 upbm affinity estimate (log intensity, higher = more binding, comparable within an allelic series)","12.7 upbm affinity estimate (log intensity, higher = more binding, comparable within an allelic series)","12.4 upbm affinity estimate (log intensity, higher = more binding, comparable within an allelic series)","13.9 upbm affinity estimate (log intensity, higher = more binding, comparable within an allelic series)","13.3 upbm affinity estimate (log intensity, higher = more binding, comparable within an allelic series)","11.4 upbm affinity estimate (log intensity, higher = more binding, comparable within an allelic series)","13.1 upbm affinity estimate (log intensity, higher = more binding, comparable within an allelic series)","13.1 upbm affinity estimate (log intensity, higher = more binding, comparable within an allelic series)","13.1 upbm affinity estimate (log intensity, higher = more binding, comparable within an allelic series)"
GCACTTGA,"13.2 upbm affinity estimate (log intensity, higher = more binding, comparable within an allelic series)","12.8 upbm affinity estimate (log intensity, higher = more binding, comparable within an allelic series)","13.2 upbm affinity estimate (log intensity, higher = more binding, comparable within an allelic series)","12.6 upbm affinity estimate (log intensity, higher = more binding, comparable within an allelic series)","12.1 upbm affinity estimate (log intensity, higher = more binding, comparable within an allelic series)","13.9 upbm affinity estimate (log intensity, higher = more binding, comparable within an allelic series)","13.4 upbm affinity estimate (log intensity, higher = more binding, comparable within an allelic series)","11.4 upbm affinity estimate (log intensity, higher = more binding, comparable within an allelic series)",,"13.1 upbm affinity estimate (log intensity, higher = more binding, comparable within an allelic series)",
CCACTCAA,"12.5 upbm affinity estimate (log intensity, higher = more binding, comparable within an allelic series)","12.6 upbm affinity estimate (log intensity, higher = more binding, comparable within an allelic series)","13.1 upbm affinity estimate (log intensity, higher = more binding, comparable within an allelic series)","12.5 upbm affinity estimate (log intensity, higher = more binding, comparable within an allelic series)","11.8 upbm affinity estimate (log intensity, higher = more binding, comparable within an allelic series)","13.4 upbm affinity estimate (log intensity, higher = more binding, comparable within an allelic series)","13.1 upbm affinity estimate (log intensity, higher = more binding, comparable within an allelic series)","10.7 upbm affinity estimate (log intensity, higher = more binding, comparable within an allelic series)","12.6 upbm affinity estimate (log intensity, higher = more binding, comparable within an allelic series)","12.3 upbm affinity estimate (log intensity, higher = more binding, comparable within an allelic series)","12.7 upbm affinity estimate (log intensity, higher = more binding, comparable within an allelic series)"
AACCACTT,"12.9 upbm affinity estimate (log intensity, higher = more binding, comparable within an allelic series)","12.7 upbm affinity estimate (log intensity, higher = more binding, comparable within an allelic series)","13.1 upbm affinity estimate (log intensity, higher = more binding, comparable within an allelic series)","12.6 upbm affinity estimate (log intensity, higher = more binding, comparable within an allelic series)","12 upbm affinity estimate (log intensity, higher = more binding, comparable within an allelic series)","13.7 upbm affinity estimate (log intensity, higher = more binding, comparable within an allelic series)","13.2 upbm affinity estimate (log intensity, higher = more binding, comparable within an allelic series)","10.9 upbm affinity estimate (log intensity, higher = more binding, comparable within an allelic series)","12.9 upbm affinity estimate (log intensity, higher = more binding, comparable within an allelic series)","12.8 upbm affinity estimate (log intensity, higher = more binding, comparable within an allelic series)","12.9 upbm affinity estimate (log intensity, higher = more binding, comparable within an allelic series)"
CCACTTAC,"13 upbm affinity estimate (log intensity, higher = more binding, comparable within an allelic series)","12.6 upbm affinity estimate (log intensity, higher = more binding, comparable within an allelic series)","12.9 upbm affinity estimate (log intensity, higher = more binding, comparable within an allelic series)","12.4 upbm affinity estimate (log intensity, higher = more binding, comparable within an allelic series)","12.2 upbm affinity estimate (log intensity, higher = more binding, comparable within an allelic series)","13.7 upbm affinity estimate (log intensity, higher = more binding, comparable within an allelic series)","13 upbm affinity estimate (log intensity, higher = more binding, comparable within an allelic series)","11 upbm affinity estimate (log intensity, higher = more binding, comparable within an allelic series)","13.2 upbm affinity estimate (log intensity, higher = more binding, comparable within an allelic series)","12.8 upbm affinity estimate (log intensity, higher = more binding, comparable within an allelic series)","13.3 upbm affinity estimate (log intensity, higher = more binding, comparable within an allelic series)"
CACTTAAC,"12.8 upbm affinity estimate (log intensity, higher = more binding, comparable within an allelic series)","12.5 upbm affinity estimate (log intensity, higher = more binding, comparable within an allelic series)","12.9 upbm affinity estimate (log intensity, higher = more binding, comparable within an allelic series)","12.4 upbm affinity estimate (log intensity, higher = more binding, comparable within an allelic series)","11.8 upbm affinity estimate (log intensity, higher = more binding, comparable within an allelic series)","13.7 upbm affinity estimate (log intensity, higher = more binding, comparable within an allelic series)","13.1 upbm affinity estimate (log intensity, higher = more binding, comparable within an allelic series)","11.2 upbm affinity estimate (log intensity, higher = more binding, comparable within an allelic series)","12.9 upbm affinity estimate (log intensity, higher = more binding, comparable within an allelic series)","12.8 upbm affinity estimate (log intensity, higher = more binding, comparable within an allelic series)","12.9 upbm affinity estimate (log intensity, higher = more binding, comparable within an allelic series)"
